# Assay results: PubChem BioAssay (NCATS)
# Inconclusive results are not listed. Where a call stands in place of a potency, no number is given. Unmarked numbers belong to inactive results. Active and inactive are the calls of the source. Unless noted, calls come from the whole dose curve; as a rule, active = well fitted curve in the direction sought with a large enough effect; inconclusive = small, poorly fitted or top-dose-only effect, or another doubt; inactive = no such curve, though single readings can be large; an effect the other way counts as inactive or inconclusive.
# Experiments:
# [1] = target: Aldehyde dehydrogenase, mitochondrial (Homo sapiens) (UniProt P05091); assay: qHTS for Inhibitors of the Aldehyde Dehydrogenase Family (ALDH2) Confirmatory screens (AID 2061303; active = well fitted inhibition curve with a large enough effect; title and protocol of this record describe different tests; note: nearly all actives have a fitted effect of over 45% in size; note: potency is the fitted concentration of half-maximal effect)
# [2] = qHTS for Inhibitors of the Aldehyde Dehydrogenase Family (ALDH1A2, ALDH1A3, ALDH2, ALDH3A1) (AID 2061307); note: nearly all actives have a fitted effect of over 50% in size; for potency: test system not described further here; potency is the fitted concentration of half-maximal effect
# [3] = target: Retinaldehyde dehydrogenase 3 (Homo sapiens) (UniProt P47895); assay: qHTS for Inhibitors of the Aldehyde Dehydrogenase Family (ALDH1A3) Confirmatory screens (AID 2061311); note: nearly all actives have a fitted effect of over 60% in size; note: potency is the fitted concentration of half-maximal effect
# [4] = target: Retinaldehyde dehydrogenase 3 (Homo sapiens) (UniProt P47895); assay: qHTS for Inhibitors of the Aldehyde Dehydrogenase Family (ALDH1A3) Validation screen (AID 2061312); note: nearly all actives have a fitted effect of over 45% in size
# [5] = target: Retinal dehydrogenase 2 (Homo sapiens) (UniProt O94788); assay: qHTS for Inhibitors of the Aldehyde Dehydrogenase Family (ALDH1A2) Confirmation screens (AID 2061314); note: nearly all actives have a fitted effect of over 65% in size; note: potency is the fitted concentration of half-maximal effect
# [6] = target: Retinaldehyde dehydrogenase 3 (Homo sapiens) (UniProt P47895); assay: qHTS for Inhibitors of the Aldehyde Dehydrogenase Family (ALDH1A3) Primary screen (AID 2061315)
# [7] = target: Aldehyde dehydrogenase 1A1 (Homo sapiens) (UniProt P00352); assay: qHTS for Inhibitors of the Aldehyde Dehydrogenase Family (ALDH1A1) Confirmatory screens (AID 2061316); note: nearly all actives have a fitted effect of over 65% in size; note: potency is the fitted concentration of half-maximal effect
# [8] = BET inhibitor-based combinations targeting novel dependencies in MECOM-rearranged (r) AML: HNT-34 cell line (AID 2202234); note: nearly all actives have a fitted effect of over 35% in size
# Procedure, shortened: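 Luminescent ATP readout (CellTiter-Glo, 15 min at room temperature) after 48 hr drug exposure gave viability. Dose-response curves, normalized to DMSO and empty-well controls, were summarized as area under the curve and its mean-centred Z-score.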
# [9] = BET inhibitor-based combinations targeting novel dependencies in MECOM-rearranged (r) AML: AML-194 cell line (AID 2202237; note: nearly all actives have a fitted effect of over 40% in size)
# Procedure, shortened: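 Luminescent ATP readout (CellTiter-Glo) after 48 hr drug exposure gives viability. Curves span 11 concentrations and are normalized to DMSO and empty wells. Activity is reported as area under the curve and its Z-transform within each cell line.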
SMILES,Potency [1],Potency [2],Potency [3],Potency [4],Potency [5],Potency [6],Potency [7],Potency [8],Potency [9]
CN[C@@H]1[C@H](O[C@H]2[C@H](O[C@@H]3[C@@H](O)[C@H](O)[C@@H](N=C(N)N)[C@H](O)[C@H]3N=C(N)N)O[C@@H](C)[C@]2(O)C=O)O[C@@H](CO)[C@H](O)[C@H]1O,inactive,inactive,inactive,inactive,inactive,inactive,inactive,inactive,inactive
Cc1ccc(-c2ccc(C=O)cc2)c(C)c1,4.7 µM (active),15.8 µM (active),0.355 µM (active),,12.6 µM (active),,,,
Clc1cccc(-c2ccc(C3Nc4cccc5cccc(c45)N3)o2)c1,5.04 µM (active),10.1 µM (active),1.59 µM (active),,11.3 µM (active),,,,
COc1ccc(C2Nc3ccccc3C(=O)N2Cc2ccco2)cc1COc1cccc(NC(C)=O)c1 (stereo not given),11.3 µM (active),12.7 µM (active),11.3 µM (active),,11.3 µM (active),inactive,4 µM (active),,
CC(=O)Nc1sc2c(c1-c1cccc(F)c1)CCNC2,inactive,inactive,inactive,,20.1 µM (active),inactive,inactive,,
Cc1cccc(CNc2ccnc(-c3cccc4ccccc34)n2)c1,inactive,inactive,inactive,,inactive,inactive,inactive,,
O=C(C1CCN(Cc2ccccc2-c2ccccc2F)CC1)N1CCC(Cc2ccccc2)CC1,3.16 µM (active),inactive,inactive,,inactive,,,,
Cc1ccc2nc3sc(C(=O)NCCN4CCOCC4)cc3cc2c1,inactive,inactive,inactive,,inactive,inactive,inactive,,
CC1CCN(c2ccc(CNC(=O)CC3CCOCC3)cc2)CC1,inactive,inactive,10 µM (active),,,,,,
CC(=O)N1CCN(c2ccc(NCc3ccc(-c4ccc(Br)cc4)o3)cc2)CC1,0.142 µM (active),2.01 µM (active),25.2 µM (active),,2.52 µM (active),inactive,5.65 µM (active),,
Cc1ccc(-c2nn3c(C)nnc3s2)cc1NCc1ccc(-c2cccc(Cl)c2)o1,3.18 µM (active),3.57 µM (active),12.7 µM (active),,12.7 µM (active),inactive,6.34 µM (active),,
Cc1ccc(OCCn2c(CCNC(=O)c3ccccc3[N+](=O)[O-])nc3ccccc32)cc1,inactive,inactive,inactive,,inactive,inactive,,,
